Experimental data reported in PubChem BioAssay (Tox21).
Results filed as inconclusive are left out. Entries that show only a call come without a potency. Some compounds were tested as several samples or in several runs, with calls that do not always agree. Calls of active or inactive are those of the source. Unless noted, calls follow the shape of the full dose curve.

Assays:
[1] = qHTS assay to identify small molecule agonists of the peroxisome proliferator-activated receptor delta (PPARd) signaling pathway - cell viability counter screen (AID 743211; active = well fitted curve in the direction sought with a large enough effect in the repeat runs; an effect the other way counts as inactive or inconclusive; also: nearly all actives have a fitted effect of over 55% in size)
Summary of the method: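 Luminescent ATP viability assay (CellTiter-Glo, 30 min RT) in UAS-bla HEK293H cells carrying the PPAR delta reporter construct, 3000 cells/well, after a 17 h compound treatment at 37 C.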

[2] = target: Peroxisome proliferator-activated receptor delta (Homo sapiens) (UniProt Q03181); test: qHTS assay to identify small molecule agonists of the peroxisome proliferator-activated receptor delta (PPARd) signaling pathway (AID 743212);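 also: HEK293H cells with PPARd UAS beta-lactamase reporter GeneBLAzer system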
Summary of the method: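 Steps: seed PPARd-bla HEK293H cells; incubate 5 h, 37 C, 5% CO2; add compounds in DMSO; incubate, 37 C; add LiveBLAzer B/G FRET substrate; hold 2 h at room temperature; measure fluorescence.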

[3] = qHTS assay to identify small molecule antagonists of the peroxisome proliferator-activated receptor delta (PPARd) signaling pathway - cell viability counter screen (AID 743213; active = well fitted curve in the direction sought with a large enough effect in the repeat runs; an effect the other way counts as inactive or inconclusive; also: nearly all actives have a fitted effect of over 50% in size)
Summary of the method: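 HEK293H cells with the PPARd UAS-bla reporter, co-treated 17 h at 37 C with compounds and L165041 (300 nM final), were lysed with CellTiter-Glo. Luminescence indicated viable cell content.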

[4] = target: Peroxisome proliferator-activated receptor delta (Homo sapiens) (UniProt Q03181); test: qHTS assay to identify small molecule antagonists of the peroxisome proliferator-activated receptor delta (PPARd) signaling pathway (AID 743215; active = well fitted inhibition curve with a large enough effect in the signal ratio in the repeat runs, not every such curve was filed as active; the % refers to the signal ratio;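 also: cells stimulated with agonist L165041 at 300 nM final during compound exposure; series mostly up to about 62 µM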)
Summary of the method: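 Screen format: qHTS, antagonist mode. HEK293H PPARd-bla cells received compound and 300 nM L165041 (final), 17 h, 37 C. Beta-lactamase detected via FRET substrate fluorescence, 2 h, room temperature.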

[5] = qHTS assay to identify small molecule agonists of the farnesoid-X-receptor (FXR) signaling pathway - cell viability counter screen (AID 743218; active = well fitted curve in the direction sought with a large enough effect in the repeat runs; an effect the other way counts as inactive or inconclusive; also: nearly all actives have a fitted effect of over 45% in size)
Summary of the method: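 Same-well cytotoxicity check on FXR-UAS-bla HEK 293T cells: 5 h attachment, 16 h compound at 37 C, CellTiter-Glo luminescence read at room temperature after 30 min.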

[6] = target: Bile acid receptor (Homo sapiens) (UniProt Q96RI1); test: qHTS assay to identify small molecule agonists of the farnesoid-X-receptor (FXR) signaling pathway (AID 743220; active = well fitted activation curve with a large enough effect in the signal ratio in the repeat runs, not every such curve was filed as active; the % refers to the signal ratio)
Summary of the method: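 FXR-UAS-bla HEK 293T cells carrying a UAS-driven beta-lactamase reporter were plated for 5 h at 37C/5% CO2, then exposed to DMSO-dissolved Tox21 10K compounds for 16 h at 37C. A LiveBLAzer B/G FRET substrate was loaded for 2 h at room temperature before fluorescence reading.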

[7] = qHTS assay to identify small molecule antagonists of the farnesoid-X-receptor (FXR) signaling pathway - cell viability counter screen (AID 743221; active = well fitted cell-killing curve with a large enough effect in the repeat runs, not every such curve was filed as active; also: nearly all actives have a fitted effect of over 50% in size)
Summary of the method: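 In GeneBLAzer FXR-UAS-bla HEK 293T cells stimulated with 50 uM chenodeoxycholic acid (final), compounds acted for 16 h at 37 C. Viability was assessed afterwards by CellTiter-Glo luminescence.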

[8] = target: Vitamin D3 receptor (Homo sapiens) (UniProt P11473); test: qHTS assay to identify small molecule agonists of the vitamin D receptor (VDR) signaling pathway (AID 743222)
Summary of the method: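 Using LiveBLAzer B/G FRET detection, agonism was scored in VDR-bla cells exposed overnight (16 h, 37C) to DMSO-dissolved compounds; substrate incubation was 2 h at room temperature.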

[9] = target: Vitamin D3 receptor (Homo sapiens) (UniProt P11473); test: qHTS assay to identify small molecule antagonists of the vitamin D receptor (VDR) signaling pathway (AID 743223; active = well fitted inhibition curve with a large enough effect in the signal ratio in the repeat runs, not every such curve was filed as active; the % refers to the signal ratio)
Summary of the method: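 Agonist 1alpha,25-dihydroxyvitamin D3 (3 nM in well) was added with each compound to VDR-bla cells preincubated 4 h. Cells stood 16 h at 37C, then FRET substrate 2 h at room temperature; fluorescence intensity recorded.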

[10] = qHTS assay to identify small molecule agonists of the vitamin D receptor (VDR) signaling pathway - cell viability counter screen (AID 743224; active = well fitted curve in the direction sought with a large enough effect in the repeat runs; an effect the other way counts as inactive or inconclusive; also: series mostly up to about 63 µM; nearly all actives have a fitted effect of over 50% in size)
Summary of the method: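 Counter screen for cytotoxicity: VDR-bla cells at 2,000 cells/well, 16 h compound exposure, then CellTiter-Glo luminescence after the beta-lactamase measurement.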

[11] = qHTS assay to identify small molecule antagonists of the vitamin D receptor (VDR) signaling pathway - cell viability counter screen (AID 743225; active = well fitted curve in the direction sought with a large enough effect in the repeat runs; an effect the other way counts as inactive or inconclusive; also: nearly all actives have a fitted effect of over 50% in size)
Summary of the method: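 Luminescent cell viability (CellTiter-Glo) in VDR-bla HEK 293T cells after 16 h compound exposure at 37C in the presence of 3 nM final 1-alpha,25-dihydroxy vitamin D3.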

[12] = qHTS assay to identify small molecule agonists of the NFkB signaling pathway - cell viability counter screen (AID 1159515); also: series mostly up to about 61 µM; nearly all actives have a fitted effect of over 55% in size
Summary of the method: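 Counter screen run alongside the NFkB-bla agonist assay: ME-180 reporter cells exposed to compounds for 5 hr, then lysed with CellTiter-Glo in the same wells. Luminescence, read after 30 min, reflects viable cells.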

[13] = qHTS assay to identify small molecule agonists of the endoplasmic reticulum stress response signaling pathway (AID 1159516; active = well fitted activation curve with a large enough effect in the signal ratio in the repeat runs, not every such curve was filed as active; the % refers to the signal ratio)
Summary of the method: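 For this screen, HeLa cells stably carrying beta-lactamase under the ER stress response element received test compounds, positive controls or DMSO for 5 hr at 37 C; B/G FRET substrate was then added and dual-wavelength emission recorded.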

[14] = qHTS assay to identify small molecule agonists of the endoplasmic reticulum stress response signaling pathway - cell viability counter screen (AID 1159517)
Summary of the method: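 After overnight attachment, ESRE-bla HeLa cells were treated with Tox21 library compounds for 5 hr. CellTiter-Glo luminescence, read 30 min post-addition at room temperature, reported viability.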

[15] = qHTS assay to identify small molecule antagonists of the retinoid-related orphan receptor gamma (ROR-gamma) signaling pathway - cell viability counter screen (AID 1159520; active = well fitted curve in the direction sought with a large enough effect in the repeat runs; an effect the other way counts as inactive or inconclusive; also: nearly all actives have a fitted effect of over 50% in size)
Summary of the method: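 Cytotoxicity was read from cellular ATP (CellTiter-Glo luminescence) after 16 hr at 37 C with 1 uM doxycycline induction. The inducer was added 2 hr after compound transfer to Tet-on ROR gamma CHO cells.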

[16] = target: Nuclear receptor ROR-gamma (Homo sapiens) (UniProt P51449); test: qHTS assay to identify small molecule antagonists of the retinoid-related orphan receptor gamma (ROR-gamma) signaling pathway (AID 1159521; active = well fitted curve in the direction sought with a large enough effect in the repeat runs; an effect the other way counts as inactive or inconclusive)
Summary of the method: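 CHO cells expressing RORγ under a TET-on promoter, luciferase under RORE control. Dox 1 uM final, 16 h; compounds added 2 h prior. Luminescence decrease measured.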

[17] = qHTS assay to identify small molecule agonists of the AP-1 signaling pathway - cell viability counter screen (AID 1159525); also: nearly all actives have a fitted effect of over 55% in size
Summary of the method: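 Intracellular ATP by Cell Titer Glo luminescence (30 min, RT) in the same ME-180 AP-1-bla wells after the 5 h compound exposure at 37 °C. Normalised to tetra n-octyl ammonium bromide and DMSO controls.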

[18] = qHTS assay to identify small molecule agonists of the AP-1 signaling pathway (AID 1159526)
[19] = target: Retinoic acid receptor RXR-alpha (Homo sapiens) (UniProt P19793); test: qHTS assay to identify small molecule agonists of the RXR signaling pathway (AID 1159527); also: nearly all actives have a fitted effect of over 35% in size; also: potency is read from the fitted curve at half-maximal effect
Summary of the method: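 Beta-lactamase reporter assay, agonist format. Engineered HEK 293T line, charcoal-stripped FBS at 2%, overnight (16 hr) exposure, fluorescence at 460 and 530 nm after 405 nm excitation.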

Sequence of Peroxisome proliferator-activated receptor delta (Homo sapiens) (Q03181 whole entry, looked up): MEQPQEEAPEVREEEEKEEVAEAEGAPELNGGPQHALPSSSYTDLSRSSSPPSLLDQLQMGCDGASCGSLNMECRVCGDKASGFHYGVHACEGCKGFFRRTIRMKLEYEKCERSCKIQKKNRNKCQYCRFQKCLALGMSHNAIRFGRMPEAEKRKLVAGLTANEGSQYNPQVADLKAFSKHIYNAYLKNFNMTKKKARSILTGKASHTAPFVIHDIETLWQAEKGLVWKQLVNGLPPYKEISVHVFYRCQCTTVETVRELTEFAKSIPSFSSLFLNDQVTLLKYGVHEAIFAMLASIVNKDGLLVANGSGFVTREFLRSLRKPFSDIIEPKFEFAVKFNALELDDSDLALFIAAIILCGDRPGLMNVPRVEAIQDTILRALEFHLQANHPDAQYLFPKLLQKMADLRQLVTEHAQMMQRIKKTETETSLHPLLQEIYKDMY
Sequence of Retinoic acid receptor RXR-alpha (Homo sapiens) (P19793 whole entry, looked up): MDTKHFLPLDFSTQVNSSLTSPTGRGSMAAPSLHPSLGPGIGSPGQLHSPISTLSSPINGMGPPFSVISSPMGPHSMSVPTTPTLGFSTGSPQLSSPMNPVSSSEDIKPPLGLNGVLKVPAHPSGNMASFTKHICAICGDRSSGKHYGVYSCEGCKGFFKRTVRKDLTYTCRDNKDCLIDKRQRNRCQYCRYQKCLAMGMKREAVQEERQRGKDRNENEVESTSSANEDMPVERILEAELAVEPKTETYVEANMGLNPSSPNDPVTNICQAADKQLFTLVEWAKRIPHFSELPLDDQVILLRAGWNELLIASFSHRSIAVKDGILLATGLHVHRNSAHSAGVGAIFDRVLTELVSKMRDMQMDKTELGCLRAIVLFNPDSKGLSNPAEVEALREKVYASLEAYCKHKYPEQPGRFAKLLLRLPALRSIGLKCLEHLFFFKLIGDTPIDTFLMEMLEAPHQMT
Sequence of Vitamin D3 receptor (Homo sapiens) (P11473 whole entry, looked up): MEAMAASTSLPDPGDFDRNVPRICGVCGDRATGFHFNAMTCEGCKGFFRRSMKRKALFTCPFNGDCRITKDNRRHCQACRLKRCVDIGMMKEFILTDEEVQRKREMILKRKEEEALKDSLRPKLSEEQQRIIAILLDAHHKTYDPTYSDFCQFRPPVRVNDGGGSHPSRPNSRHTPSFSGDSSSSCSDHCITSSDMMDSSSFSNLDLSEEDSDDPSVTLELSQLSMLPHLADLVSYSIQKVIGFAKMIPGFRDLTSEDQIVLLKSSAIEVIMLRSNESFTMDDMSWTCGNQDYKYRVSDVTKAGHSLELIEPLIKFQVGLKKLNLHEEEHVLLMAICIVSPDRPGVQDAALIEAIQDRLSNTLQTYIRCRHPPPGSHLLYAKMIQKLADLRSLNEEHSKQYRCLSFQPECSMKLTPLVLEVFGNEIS
Sequence of Bile acid receptor (Homo sapiens) (Q96RI1 whole entry, looked up): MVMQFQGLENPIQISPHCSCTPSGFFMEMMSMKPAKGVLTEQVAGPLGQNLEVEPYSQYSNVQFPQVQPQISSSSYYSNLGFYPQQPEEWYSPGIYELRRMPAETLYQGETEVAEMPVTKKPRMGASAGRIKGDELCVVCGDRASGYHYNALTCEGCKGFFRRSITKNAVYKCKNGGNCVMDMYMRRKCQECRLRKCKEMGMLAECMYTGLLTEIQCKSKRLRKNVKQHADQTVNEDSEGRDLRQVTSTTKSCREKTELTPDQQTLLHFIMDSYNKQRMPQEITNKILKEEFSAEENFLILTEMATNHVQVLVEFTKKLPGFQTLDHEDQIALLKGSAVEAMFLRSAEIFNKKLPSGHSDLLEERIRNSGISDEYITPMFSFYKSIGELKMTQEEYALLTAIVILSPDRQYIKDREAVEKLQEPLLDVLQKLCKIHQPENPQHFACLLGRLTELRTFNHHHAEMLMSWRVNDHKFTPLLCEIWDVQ

Row | SMILES | Potency [1] | Potency [2] | Potency [3] | Potency [4] | Potency [5] | Potency [6] | Potency [7] | Potency [8] | Potency [9] | Potency [10] | Potency [11] | Potency [12] | outcome [13] | Potency [14] | Potency [15] | Potency [16] | Potency [17] | Potency [18] | Potency [19]
1 | CN1C(=O)c2ccc([N+](=O)[O-])cc2C1=O | inactive | inactive | inactive | inactive | inactive | inactive | inactive | inactive | inactive | inactive | inactive | inactive | inactive | inactive | inactive | inactive | inactive | inactive | inactive
2 | C/C=C/c1ccc(OCC)c(O)c1 | inactive | inactive |  | inactive | inactive |  | inactive | inactive |  |  | inactive | inactive | inactive | inactive | inactive | inactive | inactive | inactive | inactive
3 | Cc1scc2c1N(C(=O)CN1CCN(C)CC1)c1ccccc1NC2=O | inactive | inactive | inactive | inactive | inactive | inactive | inactive | inactive |  |  | inactive | inactive | inactive | inactive | inactive | inactive | inactive | inactive | inactive
4 | CC(=O)OCC1=C(C(=O)O)N2C(=O)[C@@H](NC(=O)Cc3cccs3)[C@H]2SC1 | inactive |  | inactive |  | inactive | inactive | inactive | inactive |  | inactive | inactive | inactive | inactive | inactive | inactive | inactive | inactive | inactive | inactive
5 | C[N+]1([O-])CCOCC1 | inactive | inactive | inactive | inactive | inactive |  | inactive | inactive | inactive |  | inactive | inactive | inactive | inactive | inactive | inactive | inactive | inactive | inactive
6 | COc1ccc(Cc2cnc(N)nc2N)cc1OC | inactive | inactive |  | inactive | inactive | inactive | inactive | inactive |  |  | inactive | inactive | inactive | inactive | inactive | inactive | inactive | inactive | inactive
7 | CC1=C(C=O)C(C)(C)CC=C1 | inactive | inactive | inactive |  | inactive |  | inactive | inactive |  | inactive | inactive | inactive | inactive | inactive | inactive | inactive | inactive | inactive | inactive
8 | CC[C@@H](N)CO | inactive | inactive | inactive | inactive | inactive |  | inactive | inactive | inactive |  |  | inactive | inactive | inactive | inactive | inactive | inactive | inactive | inactive
9 | CCN1CCCC1CNC(=O)c1cc(S(=O)(=O)CC)c(N)cc1OC (stereo unspecified) | inactive | inactive | inactive | inactive | inactive |  | inactive | inactive | inactive | inactive | inactive | inactive | inactive | inactive | inactive | inactive | inactive | inactive | inactive
10 | C=C(C)C1CC=C(C)C(OC(C)=O)C1 (stereo unspecified) | inactive | inactive | inactive | inactive | inactive | inactive | inactive | inactive | inactive | inactive | inactive | inactive | inactive | inactive | inactive | inactive | inactive | inactive | inactive
11 | CCN(CC)C(=O)Nc1ccc(OCC(O)CNC(C)(C)C)c(C(C)=O)c1 (stereo unspecified) | inactive | inactive |  | inactive | inactive |  | inactive |  |  | inactive | inactive | inactive | inactive | inactive | inactive | inactive | inactive | inactive | inactive
12 | COC(=O)c1cccc(C(=O)OC)c1 | inactive | inactive | inactive | inactive | inactive |  | inactive | inactive | inactive | inactive | inactive | inactive | inactive | inactive | inactive | inactive | inactive | inactive | inactive
13 | O=C(O)CCc1ccccc1 | inactive | inactive | inactive | inactive | inactive |  | inactive | inactive |  | inactive | inactive | inactive | inactive | inactive | inactive | inactive | inactive | inactive | inactive
14 | Cc1ccnc2c1NC(=O)c1cccnc1N2C1CC1 | inactive | inactive | inactive | inactive | inactive | inactive | inactive | inactive | inactive |  | inactive | inactive | inactive | inactive | inactive | inactive | inactive | inactive | 11.4 µM (active) and inactive
15 | O=c1n(CC2CO2)c(=O)n(CC2CO2)c(=O)n1CC1CO1 (stereo unspecified) | inactive | inactive |  |  |  |  | inactive | inactive |  | inactive | inactive | inactive | inactive | inactive | inactive | inactive | inactive | inactive | 3.89 µM (active)
